Test systems include NCI-H23 lung; NCI-H226 lung; NCI-H322M lung; HOP-62 NSCLC; NCI-H460 lung; NCI-H522 lung; A549/ATCC NSCLC; 786-0 renal; COLO 205 colon; DU-145 prostate; K-562 leukemia; MALME-3M melanoma; MDA-MB-231 breast; RXF 393 renal; SF-268 CNS; SF-295 CNS; SF-539 CNS; UACC-257 melanoma; M14 melanoma.
Holding throughout (experiment): NCI-60 one-dose screen, 48 h (100 = growth as untreated, 0 = no growth, -100 = all killed)
Holding throughout (settings): 10 µM unless noted

About 83,000 compounds went through this panel and 20% of them were active in at least one assay; those are over-represented in the sample as a whole.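 In brief: 96-well plates, 48 h treatment, single concentration, percent growth endpoint.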 A number with no mark means an inactive call. Activity calls are given as the source filed them. Rule for the calls: active = growth percent below 10; inactive = the rest.

`O=C(/C=C/c1ccccc1)c1c[nH]c2ccccc2c1=O`: the growth in the test on NCI-H23 lung was 9.55% (active); with NCI-H226 lung it was 8.22% (active); in the test with NCI-H322M lung, -7.62% (active); with HOP-62 NSCLC, 23.6%; with NCI-H460 lung it was -32.8% (active); in the test with NCI-H522 lung, 0.426% (active). Moreover, the growth in the test on A549/ATCC NSCLC was 3.17% (active); in the test with 786-0 renal it was 4.48% (active); with COLO 205 colon it was 0.617% (active); in the test with DU-145 prostate, 7.22% (active); in the test with K-562 leukemia, 11.1%; with MALME-3M melanoma, 43.6%. Further, the growth with MDA-MB-231 breast is -1.53% (active); in the test with RXF 393 renal, 18.1%; in the test with SF-268 CNS it was -14.1% (active); in the test on SF-295 CNS it was -51.7% (active); in the test with SF-539 CNS, -24.5% (active); in the test on UACC-257 melanoma, 58.9%. In addition, the growth in the test on M14 melanoma is -24% (active).

Consider `O=c1c2cc(Cl)ccc2oc2ccc(OCCCCCN3CCCCC3)cc12`, for which the growth is 75.1% with NCI-H23 lung; 86.7% in the test with NCI-H226 lung; 89.7% in the test on NCI-H322M lung; 88.9% in the test with HOP-62 NSCLC; 10.2% in the test with NCI-H460 lung; 36.2% with NCI-H522 lung. In addition, the growth was 32.3% with A549/ATCC NSCLC; 35.4% in the test on 786-0 renal; 10.6% in the test on COLO 205 colon; 74.6% in the test with DU-145 prostate; 2.44% (active) in the test on K-562 leukemia; 74.9% with MALME-3M melanoma. Also, the growth was 46.1% with MDA-MB-231 breast; 60.9% in the test on RXF 393 renal; 73.1% in the test on SF-268 CNS; 75.5% in the test on SF-295 CNS; 58.3% in the test on SF-539 CNS; -26.2% (active) in the test on UACC-257 melanoma.

As for `O=C1/C(=C/c2ccccc2)SC(=Nc2ccccc2)N1Nc1ccccc1`, the growth was 13.8% in the test with NCI-H23 lung; -40.1% (active) in the test with NCI-H226 lung; 26.9% in the test on NCI-H322M lung; 39.4% in the test on HOP-62 NSCLC; -25.2% (active) with NCI-H460 lung; -5.53% (active) with NCI-H522 lung. The growth with A549/ATCC NSCLC is 15.5%; in the test with 786-0 renal, -31.4% (active); in the test on COLO 205 colon, 0.201% (active); in the test with DU-145 prostate, 22%; in the test on K-562 leukemia, 4.55% (active); with MALME-3M melanoma it was -14.6% (active). The growth in the test on MDA-MB-231 breast is 12.1%; with RXF 393 renal, -58% (active); in the test with SF-268 CNS it was 26.9%; in the test on SF-295 CNS, 16.2%; with SF-539 CNS, 5.85% (active); in the test with UACC-257 melanoma it was 10.5%.

For `NC(CCC(=O)NC(CS)C(=O)NCC(=O)O)C(=O)O` (stereo unspecified), the growth in the test on NCI-H23 lung is 108%; in the test with NCI-H226 lung, 101%; in the test on NCI-H322M lung it was 126%; with HOP-62 NSCLC it was 103%; with NCI-H460 lung, 106%; in the test on NCI-H522 lung it was 98.3%. Further, the growth in the test on A549/ATCC NSCLC was 94.2%; in the test on 786-0 renal, 109%; in the test on COLO 205 colon it was 104%; in the test on DU-145 prostate, 112%; in the test with K-562 leukemia, 84.2%; in the test on MALME-3M melanoma it was 122%. For the same compound, the growth with MDA-MB-231 breast is 117%; in the test with RXF 393 renal it was -24.6% (active); in the test on SF-268 CNS it was 103%; in the test on SF-295 CNS it was 104%; in the test on SF-539 CNS it was 105%; in the test on UACC-257 melanoma, 101%.

Take `CN(C)c1nc(-c2ccco2)n2nc(-c3ccc(Cl)cc3)cc2n1`: the growth in the test on NCI-H23 lung was 77.5%; in the test with NCI-H226 lung, 52%; with NCI-H322M lung, 69.8%; in the test on HOP-62 NSCLC, 38%; in the test with NCI-H460 lung, 27.7%; with NCI-H522 lung it was 71.5%. The growth in the test on A549/ATCC NSCLC is 49.6%; with 786-0 renal, 43.4%; with COLO 205 colon it was 67.6%; in the test with DU-145 prostate it was 77%; in the test on K-562 leukemia, 67.4%; in the test with MALME-3M melanoma, 98.6%. The growth with MDA-MB-231 breast is 54.3%; with RXF 393 renal, 51%; in the test with SF-268 CNS it was 66.6%; in the test on SF-295 CNS, 56%; in the test on SF-539 CNS, 63.4%; in the test on UACC-257 melanoma, 98.7%.

For `NC(=O)N/N=C\c1ccc([N+](=O)[O-])o1`, the growth in the test on NCI-H23 lung is 99.6%; in the test with NCI-H226 lung, 101%; in the test on NCI-H322M lung, 117%; in the test with HOP-62 NSCLC, 96.7%; in the test with NCI-H460 lung, 105%; with NCI-H522 lung, 95.8%. Besides, the growth with A549/ATCC NSCLC was 97.1%; in the test with 786-0 renal, 107%; in the test with COLO 205 colon, 117%; in the test on DU-145 prostate, 105%; in the test on K-562 leukemia it was 101%; in the test on MALME-3M melanoma, 73%. Also, the growth in the test with MDA-MB-231 breast was 122%; in the test on RXF 393 renal, 123%; in the test with SF-268 CNS it was 102%; in the test with SF-295 CNS, 97.7%; in the test with SF-539 CNS, 102%; in the test with UACC-257 melanoma, 91.9%.

`Fc1ccc(-c2nc(-c3ccc(-c4nc5ccc(F)cc5[nH]4)cc3)no2)cc1`: the growth was 67.7% in the test on NCI-H23 lung; 54.9% with NCI-H226 lung; 70.5% in the test with NCI-H322M lung; 79.6% in the test with HOP-62 NSCLC; 67.4% in the test on NCI-H460 lung; 91.4% with NCI-H522 lung. In addition, the growth in the test on A549/ATCC NSCLC is 75.4%; in the test on 786-0 renal, 102%; with COLO 205 colon it was 71.6%; in the test with DU-145 prostate, 39.4%; in the test on K-562 leukemia it was 63%; in the test on MALME-3M melanoma, 68.3%. In addition, the growth is 74.3% with MDA-MB-231 breast; 79.8% in the test with RXF 393 renal; 66.1% in the test on SF-268 CNS; 73.4% in the test on SF-295 CNS; 69.2% in the test on SF-539 CNS; 87.8% with UACC-257 melanoma. For the same compound, in the test on M14 melanoma, the growth is 62.3%.

Regarding `CC(CN1CCN(CC(C)Nc2ccnc3cc(Cl)ccc23)CC1)Nc1ccnc2cc(Cl)ccc12` (stereo unspecified), the growth in the test with NCI-H23 lung was 62.3%; in the test on NCI-H226 lung it was 26.6%; with NCI-H322M lung, 20.7%; in the test on HOP-62 NSCLC it was -18.4% (active); with NCI-H460 lung it was -30.4% (active); with NCI-H522 lung it was -29.4% (active). Moreover, the growth with A549/ATCC NSCLC is 15.7%; in the test on 786-0 renal, -9.83% (active); in the test with COLO 205 colon, -85% (active); in the test on DU-145 prostate it was 30%; in the test with K-562 leukemia it was -21.9% (active); in the test with MALME-3M melanoma it was -55.5% (active). In addition, the growth in the test with MDA-MB-231 breast is -19% (active); with RXF 393 renal it was -69.4% (active); in the test on SF-268 CNS, 16.7%; with SF-295 CNS, -48.2% (active); in the test on SF-539 CNS, -82.4% (active); in the test with UACC-257 melanoma, -61.4% (active). Besides, the growth in the test with M14 melanoma was -88% (active).

On to `COc1ccc(-c2cnc(-c3ccncc3-c3cccc(OC)c3)o2)cc1`, for which the growth in the test on NCI-H23 lung was 19.4%; in the test on NCI-H226 lung it was 15.3%; in the test with NCI-H322M lung it was 56.3%; in the test on HOP-62 NSCLC, 26.3%; with NCI-H460 lung, 7.36% (active); in the test with NCI-H522 lung it was -59.9% (active). Moreover, the growth in the test on A549/ATCC NSCLC is 30.7%; with 786-0 renal it was 24.8%; with COLO 205 colon, -44.1% (active); with DU-145 prostate, 0.973% (active); in the test on K-562 leukemia, 7.13% (active); in the test with MALME-3M melanoma, 92%. The growth with MDA-MB-231 breast is -9.9% (active); in the test with RXF 393 renal it was 43.1%; in the test on SF-268 CNS, 18.2%; with SF-295 CNS, -8.54% (active); with SF-539 CNS, -0.0741% (active); in the test with UACC-257 melanoma, 83.6%. The growth in the test on M14 melanoma is 23.9%.

The values are drawn from PubChem BioAssay (NCI).
